In all, about 5,500 compounds went through this assay and about 2,000 (36%) were called active. About 18% were inconclusive and are not listed. Rule as the data show it: active = normalized growth mostly below about 0.91 (no sharp cut-off); inconclusive = no clear call, values can overlap the other calls; inactive = mostly above about 0.92. The list shows a part of the results.
Assay: chemical genetic growth profiling, strain panel (AID 1159580);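 also: tested at 20 µM; growth read once vehicle control cultures reached saturation at 30 °C; 1 = growth at the plate median or of vehicle wells; lower values mean less growth of the strain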
Conditions: growth OD

Measured: normalized growth

CC(NCCc1ccc(O)cc1)C(O)c1ccc(O)cc1 (centres undefined)
inactive: S. cerevisiae deletion strains, locus YJR043C, strain POL32, active compounds read low 0.992 | S. cerevisiae deletion strains, locus YJR066W, strain TOR1, active compounds read low 0.948 | S. cerevisiae deletion strains, locus YKL009W, strain mrt4, active compounds read low 0.977 | S. cerevisiae deletion strains, locus YKL068W, active compounds read low 0.985 | S. cerevisiae deletion strains, locus YKL085W, strain MDH1 (second series), active compounds read low 0.984 | S. cerevisiae deletion strains, locus YKL085W, strain MDH1, active compounds read low 0.984 | S. cerevisiae deletion strains, locus YKL160W, strain elf1, active compounds read low 0.966 | S. cerevisiae deletion strains, locus YKL190W, strain CNB1, active compounds read low 0.998 | S. cerevisiae deletion strains, locus YKR001C, strain vps1, active compounds read low 0.987 | S. cerevisiae deletion strains, locus YKR026C, strain gcn3, active compounds read low 0.985 | S. cerevisiae deletion strains, locus YKR091W, strain srl3, active compounds read low 0.985 | S. cerevisiae deletion strains, locus YLL001W, strain dnm1, active compounds read low 0.981 | S. cerevisiae deletion strains, locus YLL026W, active compounds read low 0.999 | S. cerevisiae deletion strains, locus YLL041C, strain sdh2, active compounds read low 0.983 | S. cerevisiae deletion strains, locus YLR027C, strain aat2, active compounds read low 0.983 | S. cerevisiae deletion strains, locus YLR039C, strain RIC1, active compounds read low 1.02 | S. cerevisiae deletion strains, locus YLR058C, strain SHM2, active compounds read low 0.988 | S. cerevisiae deletion strains, locus YLR102C, strain apc9, active compounds read low 0.98 | S. cerevisiae deletion strains, locus YLR113W, strain HOG1, active compounds read low 1.01 | S. cerevisiae deletion strains, locus YLR221C, strain rsa3, active compounds read low 1.03 | S. cerevisiae deletion strains, locus YLR258W, strain gsy2, active compounds read low 0.954 | S. cerevisiae deletion strains, locus YLR262C, strain YPT6 (second series), active compounds read low 0.993 | S. cerevisiae deletion strains, locus YLR262C, strain YPT6, active compounds read low 0.977 | S. cerevisiae deletion strains, locus YLR268W, strain sec22, active compounds read low 0.975 | S. cerevisiae deletion strains, locus YLR320W, strain mms22, active compounds read low 0.987 | S. cerevisiae deletion strains, locus YLR330W, strain CHS5, active compounds read low 0.987 | S. cerevisiae deletion strains, locus YLR342W, strain FKS1 (second series), active compounds read low 0.984 | S. cerevisiae deletion strains, locus YLR342W, strain FKS1, active compounds read low 0.974 | S. cerevisiae deletion strains, locus YLR357W, strain rsc2, active compounds read low 0.916 | S. cerevisiae deletion strains, locus YLR370C, strain arc18, active compounds read low 0.95 | S. cerevisiae deletion strains, locus YLR371W, strain rom2, active compounds read low 0.975 | S. cerevisiae deletion strains, locus YLR384C, strain iki3, active compounds read low 0.975 | S. cerevisiae deletion strains, locus YLR418C, strain cdc73, active compounds read low 0.969 | S. cerevisiae deletion strains, locus YML016C, strain PPZ1, active compounds read low 0.986 | S. cerevisiae deletion strains, locus YML032C, strain rad52, active compounds read low 0.976 | S. cerevisiae deletion strains, locus YML120C, strain ndi1, active compounds read low 1.02 | S. cerevisiae deletion strains, locus YML124C, strain tub3, active compounds read low 0.99 | S. cerevisiae deletion strains, locus YMR058W, strain fet3, active compounds read low 0.988 | S. cerevisiae deletion strains, locus YMR078C, strain ctf18, active compounds read low 0.986 | S. cerevisiae deletion strains, locus YMR125W, strain sto1, active compounds read low 0.98 | S. cerevisiae deletion strains, locus YMR129W, active compounds read low 1.01 | S. cerevisiae deletion strains, locus YMR205C, strain PFK2, active compounds read low 1 | S. cerevisiae deletion strains, locus YMR223W, strain ubp8, active compounds read low 0.976 | S. cerevisiae deletion strains, locus YMR231W, strain pep5, active compounds read low 0.997 | S. cerevisiae deletion strains, locus YMR307W, strain GAS1, active compounds read low 0.891 | S. cerevisiae deletion strains, locus YNL067W, strain RPL9B, active compounds read low 1.01 | S. cerevisiae deletion strains, locus YNL071W, strain lat1, active compounds read low 0.993 | S. cerevisiae deletion strains, locus YNL128W, strain TEP1, active compounds read low 0.962 | S. cerevisiae deletion strains, locus YNL183C, strain NPR1, active compounds read low 0.959 | S. cerevisiae deletion strains, locus YNL209W, strain ssb2, active compounds read low 0.961 | S. cerevisiae deletion strains, locus YNL233W, strain BNI4, active compounds read low 1 | S. cerevisiae deletion strains, locus YNL248C, strain rpa49, active compounds read low 0.921 | S. cerevisiae deletion strains, locus YNL250W, strain rad50, active compounds read low 0.974 | S. cerevisiae deletion strains, locus YNL271C, strain bni1, active compounds read low 0.973 | S. cerevisiae deletion strains, locus YNL298W, strain CLA4, active compounds read low 0.981 | S. cerevisiae deletion strains, locus YNL307C, strain MCK1, active compounds read low 0.987 | S. cerevisiae deletion strains, locus YNL322C, strain KRE1 (second series), active compounds read low 0.985 | S. cerevisiae deletion strains, locus YNR049C, strain mso1, active compounds read low 0.977 | S. cerevisiae deletion strains, locus YNR052C, strain pop2, active compounds read low 0.985 | S. cerevisiae deletion strains, locus YOL006C, strain TOP1, active compounds read low 1.02 | S. cerevisiae deletion strains, locus YOL012C, strain htz1 0.994 | S. cerevisiae deletion strains, locus YOL147C, strain pex11, active compounds read low 0.983 | S. cerevisiae deletion strains, locus YOR001W, strain rrp6, active compounds read low 1.03 | S. cerevisiae deletion strains, locus YOR061W, strain CKA2, active compounds read low 0.984 | S. cerevisiae deletion strains, locus YOR069W, strain VPS5, active compounds read low 0.99 | S. cerevisiae deletion strains, locus YOR070C, strain gyp1, active compounds read low 0.976 | S. cerevisiae deletion strains, locus YOR080W, strain dia2, active compounds read low 0.977 | S. cerevisiae deletion strains, locus YOR083W, strain WHI5, active compounds read low 0.935 | S. cerevisiae deletion strains, locus YOR106W, strain vam3, active compounds read low 0.99 | S. cerevisiae deletion strains, locus YOR136W, strain idh2, active compounds read low 0.993 | S. cerevisiae deletion strains, locus YOR144C, strain elg1, active compounds read low 0.987 | S. cerevisiae deletion strains, locus YOR184W, strain ser1, active compounds read low 0.978 | S. cerevisiae deletion strains, locus YOR231W, strain MKK1, active compounds read low 1 | S. cerevisiae deletion strains, locus YOR265W, strain rbl2, active compounds read low 0.985 | S. cerevisiae deletion strains, locus YOR270C, strain vph1, active compounds read low 1.01 | S. cerevisiae deletion strains, locus YOR290C, strain snf2, active compounds read low 0.912 | S. cerevisiae deletion strains, locus YOR316C, strain cot1, active compounds read low 0.984 | S. cerevisiae deletion strains, locus YPL051W, strain arl3, active compounds read low 0.978 | S. cerevisiae deletion strains, locus YPL078C, strain atp4, active compounds read low 0.946 | S. cerevisiae deletion strains, locus YPL106C, strain sse1, active compounds read low 0.969 | S. cerevisiae deletion strains, locus YPL240C, strain hsp82, active compounds read low 0.995 | S. cerevisiae deletion strains, locus YPL241C, strain CIN2, active compounds read low 0.992 | S. cerevisiae deletion strains, locus YPL256C, strain CLN2, active compounds read low 1.01 | S. cerevisiae deletion strains, locus YPR119W, strain clb2, active compounds read low 0.986 | S. cerevisiae deletion strains, locus YPR141C, strain kar3, active compounds read low 0.969 | S. cerevisiae deletion strains, locus YPR163C, strain tif3, active compounds read low 0.982 | S. cerevisiae deletion strains, locus YPR167C, strain met16, active compounds read low 0.972 | S. cerevisiae deletion strains, strain wtn01, active compounds read low 0.976 | S. cerevisiae strains, strain wild type, active compounds read low 0.989

From PubChem BioAssay AID1159580 (chemical genetic matrix, 2015)
